These results are taken from PubChem BioAssay (NCATS).

The subject of one assay is TAB165. Put plainly: qHTS profiling for inhibitors of Plasmodium falciparum proliferation (AID 504749). Further: potency means the concentration at half of the fitted maximal effect. As to conditions: P. falciparum in erythrocytes, SYBR Green DNA, 72 h; series mostly up to 28.7 µM. The method in brief: (§1)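 Parasite proliferation within erythrocytes, 72 h exposure. Endpoint: SYBR Green I fluorescence after overnight lysis at room temperature. Controls: 0.29 uM artemisinin, DMSO.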
(qHTS replaces the single test concentration by a dilution series.)

The next assay relates to W2. The assay is described as above. As to conditions: P. falciparum in erythrocytes, SYBR Green DNA, 72 h; series mostly up to 28.7 µM. The method in brief:
as §1

The subject of the next assay is CRL-7250. Put plainly: Cytotoxic Profiling of Annotated Libraries Using Quantitative High-Throughput Screening (AID 1296008). On max response: on the % scale 0 is the no-effect control and ±100 the full control effect. The conditions noted are these: Five cell lines viability, CellTiter-Glo ATP luminescence, 48-72 h; max response: active compounds read low. The essentials:
(§2)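 Compounds were pin-transferred onto cells and incubated 48 or 72 hr at 37 degree Celsius, 95% humidity. CellTiter-Glo was added, plates sat 10 min at room temperature, then ATP-coupled luminescence was imaged as the viability read-out.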
In general terms: ATP-based viability assays read luminescence as a measure of living cells.

For another assay, the system named is HEK293. The assay is described as above. As to conditions: Five cell lines viability, CellTiter-Glo ATP luminescence, 48-72 h; max response: active compounds read low. The essentials:
as §2

Assay [1] concerns HaCat. The description is as above. The conditions noted are these: Five cell lines viability, CellTiter-Glo ATP luminescence, 48-72 h; max response: active compounds read low. The method in brief:
as §2

For the next assay, the system named is KB-3-1. The description is as above. The conditions noted are these: Five cell lines viability, CellTiter-Glo ATP luminescence, 48-72 h; max response: active compounds read low. The method in brief:
as §2

A further assay relates to NIH3T3. The assay is described as above. The conditions noted are these: Five cell lines viability, CellTiter-Glo ATP luminescence, 48-72 h; max response: active compounds read low. The essentials: as §2
For assay [2], the system named is HACAT. Put plainly: qHTS assay to identify novel small-molecules to repurpose for Merkel cell carcinoma treatment (AID 1296009). As to conditions: MCC and control cell lines, CellTiter-Glo viability, 72 h; at 44.8 µM (top of the series) unless noted. The essentials: (§3)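 qHTS format: cells treated with library compounds in DMSO across 8 (NPC) or 11 (MIPE) concentrations. Readout after 72 hr at 37 degree celsius was CellTiter-Glo luminescence.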

For a further assay, the system named is HEK293T. The description is as above. As to conditions: MCC and control cell lines, CellTiter-Glo viability, 72 h; at 44.8 µM (top of the series) unless noted. The method in brief:
as §3

In the next assay the test system is MCC-13. Described as above. As to conditions: MCC and control cell lines, CellTiter-Glo viability, 72 h; series mostly up to 46 µM. The essentials:
as §3

“And” between values parts separate entries of the source, which are not always exact repeats. Equal entries are not always repeated. Inconclusive results are not listed. Values without a mark were called inactive. The source made the active and inactive calls. The call rests on the fitted dose curve; in most records, active means well fitted inhibition curve with a large enough effect; inconclusive means small, poorly fitted or top-dose-only effect; inactive means flat fitted curve, though single readings scatter.
Further: nearly all actives have a fitted effect of over 60% in size.

As for `O=C1c2c(O)cccc2Cc2cccc(O)c21`, the Potency entry in the assay with TAB165, in the assay on W2 and in the assay with MCC-13 was “inactive” in each case. The max response is 0.516% in the assay with CRL-7250, -0.793% with KB-3-1 and 4.73% in the assay on NIH3T3. In addition, the compound was called inactive in the assay on HEK293, with HaCat [1], in the assay on HACAT [2] and in the assay with HEK293T.

For `CN(C)CCCO[C@@H]1[C@H]2OC(C)(C)O[C@H]2O[C@@H]1C(O)CO` (stereo partly specified), the max response in the assay on CRL-7250 is -6.03%; in the assay on KB-3-1, 3.47%; with NIH3T3 it was -0.499%. Moreover, the compound was called inactive with HEK293, in the assay on HaCat [1], with HACAT [2] and in the assay with HEK293T. In addition, the Potency result with MCC-13 was “inactive”.

In the case of `CCCCOC(=O)c1ccc(O)cc1`, the Potency result in the assay on TAB165 and in the assay with MCC-13 was “inactive” throughout. The max response in the assay on CRL-7250 is 0.245%; with KB-3-1 it was 0.659%; in the assay on NIH3T3 it was -12.6%. The call in the assay on HEK293, in the assay with HaCat [1], with HACAT [2] and with HEK293T was inactive.

For `CCC(=O)c1ccc(O)cc1`, the Potency entry in the assay with TAB165, with W2 and in the assay on MCC-13 was “inactive” in each case. The figures for the max response with CRL-7250 and in the assay with KB-3-1 were 4.24% and 5.91%, respectively. For the same compound, the result in the assay with HEK293, in the assay with HaCat [1], in the assay on NIH3T3, in the assay on HACAT [2] and in the assay with HEK293T was inactive.

With `OCC(CO)N[C@H]1C[C@](O)(CO)[C@@H](O)[C@H](O)[C@H]1O`, the max response was -4.94% with CRL-7250, -14.4% in the assay on KB-3-1 and 3.34% in the assay on NIH3T3. Besides, the call in the assay on HEK293, in the assay with HaCat [1], in the assay on HACAT [2] and in the assay with HEK293T was inactive. Besides, the Potency entry in the assay on MCC-13 is “inactive”.

For the compound `O=C1OC(OC(=O)c2cccnc2Nc2cccc(C(F)(F)F)c2)c2ccccc21` (stereo unspecified), the Potency entry in the assay on TAB165, in the assay with W2 and with MCC-13 was “inactive” each time. Further, the values for the max response with CRL-7250, in the assay on KB-3-1 and in the assay with NIH3T3 were 1.85%, 7.28% and -3.9%, respectively. For the same compound, the compound was called inactive with HEK293, in the assay with HaCat [1], with HACAT [2] and in the assay on HEK293T.

With `C[C@H]1O[C@H](O[C@H]2[C@H](O)[C@@H](O)[C@@H](O[C@H]3[C@H](O)[C@@H](O)[C@H](O)O[C@@H]3CO)O[C@@H]2CO)[C@H](O)[C@@H](O)[C@@H]1N[C@H]1C=C(CO)[C@@H](O)[C@H](O)[C@H]1O`, the outcome in the assay on CRL-7250, in the assay on HEK293, with HaCat [1], in the assay with NIH3T3, with HACAT [2] and with HEK293T was inactive. Further, the max response in the assay with KB-3-1 was -3.3%. In addition, in the assay with MCC-13, the Potency entry is “inactive”.

For `O=C(O)[C@H](O)c1ccccc1`, the results for the max response with CRL-7250 and with KB-3-1 were -7.55% and 5.08%, respectively. Besides, the compound was called inactive in the assay with HEK293, in the assay with HaCat [1], with NIH3T3, with HACAT [2] and in the assay on HEK293T. Also, the Potency entry in the assay on MCC-13 is “inactive”.

`CCCCCCCCCCCCOS(=O)(=O)O`: the Potency result in the assay on TAB165, in the assay with W2 and with MCC-13 was “inactive” throughout. Moreover, the compound was classed as inactive with CRL-7250, in the assay on HEK293, in the assay on HaCat [1], in the assay with NIH3T3, in the assay with HACAT [2] and in the assay on HEK293T. In addition, in the assay with KB-3-1, the max response is 16.2%.

For `O=C(O)Cc1sc(-c2ccccc2)nc1-c1ccc(Cl)cc1`, the max response in the assay on CRL-7250 was 3.43%; in the assay on KB-3-1, -1.67% and -19.6% and -27.8%; in the assay with NIH3T3, -0.692%. For the same compound, the compound was called inactive in the assay on HEK293, with HaCat [1], in the assay with HACAT [2] and with HEK293T. Further, in the assay with MCC-13, the Potency result was “inactive”.

`Oc1ccc(C(O)CNCCCCCCNCC(O)c2ccc(O)c(O)c2)cc1O` (stereo unspecified): the Potency with TAB165 is 11.2 µM (active); in the assay on W2, 16.9 µM (active). The max response is -1.96% in the assay on CRL-7250, 1.48% in the assay on KB-3-1 and 0.438% with NIH3T3. Also, the result with HEK293, in the assay on HaCat [1], in the assay on HACAT [2] and in the assay on HEK293T was inactive. For the same compound, the Potency entry in the assay on MCC-13 was “inactive”.

Take `Cc1c(Cl)cccc1Nc1ccccc1C(=O)O`: the Potency entry with TAB165 and in the assay with MCC-13 was “inactive” throughout. In addition, the Potency in the assay on W2 is 9.53 µM (active). Moreover, the outcome in the assay with CRL-7250, in the assay on HEK293, in the assay with HaCat [1], in the assay with NIH3T3, with HACAT [2] and in the assay on HEK293T was inactive. In addition, the max response with KB-3-1 is -2.57%.

For the compound `CC[C@@]1(c2ccccc2)NC(=O)N(C)C1=O`, the Potency result in the assay on TAB165, in the assay with W2 and with MCC-13 was “inactive” in each case. The results for the max response in the assay with CRL-7250, in the assay on KB-3-1 and in the assay on NIH3T3 were -4%, 31.6% and 1.13%, respectively. The result in the assay on HEK293, in the assay with HaCat [1], in the assay on HACAT [2] and with HEK293T was inactive.

As for `O=C(Oc1ccccc1C(=O)O)c1ccccc1O`, the Potency result in the assay on TAB165, with W2 and in the assay on MCC-13 was “inactive” each time. For the same compound, the max response in the assay on CRL-7250 was 4.21%; in the assay on KB-3-1, -14.6%. Moreover, the outcome in the assay on HEK293, in the assay with HaCat [1], in the assay on NIH3T3, in the assay with HACAT [2] and with HEK293T was inactive.

As for `COc1cc(C)c(Cc2cnc(N)nc2N)cc1OC`, the Potency entry in the assay on TAB165 and with MCC-13 was “inactive” in each case. For the same compound, the max response with CRL-7250 is 0.178%; in the assay with KB-3-1 it was 7.84%; in the assay with NIH3T3 it was 0.338%. Besides, the compound was classed as inactive with HEK293, in the assay on HaCat [1], in the assay with HACAT [2] and in the assay with HEK293T.

As to `NCCNCCNCCN`, the Potency result with TAB165, in the assay with W2 and in the assay on MCC-13 was “inactive” each time. For the same compound, the values for the max response in the assay with CRL-7250, in the assay on KB-3-1 and with NIH3T3 were 1.87%, -5.28% and -1.13%, respectively. Moreover, the call in the assay with HEK293, in the assay with HaCat [1], in the assay with HACAT [2] and in the assay on HEK293T was inactive.

In the case of `Cc1ncc([N+](=O)[O-])n1CC(O)CCl` (stereo unspecified), the max response in the assay with CRL-7250 was 0.168%; in the assay with KB-3-1 it was 18%; in the assay on NIH3T3 it was -5.9%. In addition, the result in the assay on HEK293, in the assay with HaCat [1], in the assay with HACAT [2] and in the assay on HEK293T was inactive. In the assay on MCC-13, the Potency entry is “inactive”.
